The source of these data is PubChem BioAssay.

Results with a measured potency or affinity are listed apart. Active and inactive are the calls of the source. How the calls were made is not given here.

A short description of this test: toxicity toward immortalized ovarian surface epithelium – cell-based, plate reader, dry powder samples, cytotoxicity control for PAX8 inhibitor project, dose response (AID 743045).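 Further: 0% = neutral control median and -100% = positive control median; more negative values mean more cell killing.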 To be noted: IOSE-T80 ovarian epithelial cells; series mostly up to 35 µM; activity change, negative = cytotoxicity: at the top concentration.
Turning to `C[C@@H]1CN([C@H](C)CO)C(=O)c2cc(NC(=O)Nc3ccc(F)cc3)ccc2O[C@@H](C)CCCCO[C@H]1CN(C)C(=O)NC1CCCCC1`, the “activity change, negative = cytotoxicity” value was 8.25% (inactive).
As for `Cc1ccc(S(=O)(=O)Nc2ccc3c(c2)C(=O)N([C@H](C)CO)C[C@@H](C)[C@H](CN(C)Cc2ccc(Cl)c(Cl)c2)OCCCC[C@H](C)O3)cc1`, the figure is 21.3% (inactive); as for `COc1ccc(S(=O)(=O)Nc2ccc3c(c2)CC(=O)N([C@@H](C)CO)C[C@@H](C)[C@H](CN(C)Cc2ccc(C(F)(F)F)cc2)O3)cc1`, -3.83% (inactive).
For the compound `C[C@@H]1CCCCO[C@@H](CN(C)C(=O)c2ccccc2)[C@H](C)CN([C@H](C)CO)C(=O)c2cc(NC(=O)Nc3ccc(C(F)(F)F)cc3)ccc2O1`, the “activity change, negative = cytotoxicity” value is 11.1% (inactive).
The value for `O=C(Cc1ccccc1)N1CC[C@H]2[C@H](CO)Nc3ccc(C4=CCCCC4)cc3[C@H]21` was 22% (inactive).
The value for `C[C@@H]1CCCCO[C@H](CN(C)CC2CCCCC2)[C@H](C)CN([C@@H](C)CO)C(=O)c2cc(NC(=O)Nc3ccccc3)ccc2O1` was 7.12% (inactive); that for `C[C@@H]1CN([C@H](C)CO)C(=O)c2cc(NC(=O)Nc3ccc(C(F)(F)F)cc3)ccc2O[C@@H](C)CCCCO[C@H]1CN(C)C(=O)NC1CCCCC1` was 16.4% (inactive); that for `C[C@H]1CN([C@@H](C)CO)S(=O)(=O)c2ccc(C#Cc3ccc(F)cc3)cc2O[C@@H]1CN(C)C(=O)NC1CCCCC1` was 26.8% (inactive).
On to `C[C@@H](O)C#Cc1ccc2c(c1)O[C@H](CN(C)Cc1ccc(-c3ccccc3)cc1)[C@@H](C)CN([C@@H](C)CO)S2(=O)=O`, for which the “activity change, negative = cytotoxicity” value is 20.7% [at 16 µM] (inactive).
As for `C[C@H]1CCCCO[C@H](CN(C)S(=O)(=O)c2ccc(F)cc2)[C@@H](C)CN([C@@H](C)CO)C(=O)c2cc(NS(=O)(=O)c3ccc(Cl)cc3)ccc2O1`, the figure is 26.9% (inactive).
The value for `C[C@@H]1CN([C@H](C)CO)C(=O)c2cc(NC(=O)Nc3ccc(C(F)(F)F)cc3)ccc2O[C@@H](C)CCCCO[C@H]1CN(C)S(=O)(=O)c1ccc(Cl)cc1` was 14.2% (inactive); that for `C[C@@H]1CN([C@H](C)CO)C(=O)c2cc(NS(=O)(=O)c3ccccc3)ccc2O[C@@H](C)CCCCO[C@@H]1CN(C)CC1CCCCC1` was -1.4% (inactive); that for `C[C@@H]1CN([C@H](C)CO)C(=O)c2cc(NC(=O)Nc3ccc(C(F)(F)F)cc3)ccc2O[C@@H](C)CCCCO[C@H]1CN(C)S(=O)(=O)c1ccccc1` was 10.4% [at 30 µM] (inactive).
As for `C[C@@H]1CN([C@@H](C)CO)C(=O)c2cc(NS(=O)(=O)c3cccs3)ccc2O[C@@H](C)CCCCO[C@H]1CN(C)Cc1ccc(C(F)(F)F)cc1`, the figure is 14.5% (inactive); as for `C[C@@H]1CCCCO[C@@H](CN(C)C(=O)Nc2ccc(C(F)(F)F)cc2)[C@H](C)CN([C@H](C)CO)C(=O)c2cc(NS(=O)(=O)c3ccc(F)cc3)ccc2O1`, 45.3% (inactive).
Take `Cc1ccc(S(=O)(=O)N(C)C[C@H]2Oc3cc(C#Cc4ccncc4)ccc3S(=O)(=O)N([C@H](C)CO)C[C@H]2C)cc1`: the “activity change, negative = cytotoxicity” value was -47.6% (inactive).
As for `C[C@@H]1CN([C@H](C)CO)C(=O)c2cc(NC(=O)Nc3ccccc3)ccc2O[C@@H](C)CCCCO[C@H]1CN(C)C(=O)Nc1ccc(C(F)(F)F)cc1`, the “activity change, negative = cytotoxicity” value is 5.32% (inactive).
As for `O=C(Nc1ccc(C(F)(F)F)cc1)Nc1ccc2c(c1)[C@@H]1C[C@H](CC(=O)N3CCc4ccccc4C3)O[C@H](CO)[C@@H]1O2`, the figure is 14.2% [at 30 µM] (inactive); as for `CC(C)CC1NC(=S)N(Cc2ccccc2)C1=O` (centres undefined), -9.09% [at 50 µM] (inactive).
With `C[C@H](CO)N1C[C@H](C)[C@H](CN(C)Cc2ccc(C(F)(F)F)cc2)OCCCC[C@H](C)Oc2ccc(NC(=O)NC3CCCCC3)cc2C1=O`, the “activity change, negative = cytotoxicity” value is 5.55% (inactive).
The value for `C[C@@H]1CN([C@H](C)CO)C(=O)c2cc(NC(=O)c3ccccc3)ccc2O[C@@H](C)CCCCO[C@@H]1CN(C)Cc1ccc(C(F)(F)F)cc1` was 18.9% (inactive); that for `COc1ccccc1C(=O)Nc1ccc2c(c1)C(=O)N(C)[C@@H]1CC[C@@H](CC(=O)NCc3ccc(Cl)c(Cl)c3)O[C@H]1CO2` was 16.1% (inactive); that for `C[C@@H]1CN([C@H](C)CO)S(=O)(=O)c2ccc(C#CC3CCCC3)cc2O[C@H]1CN(C)Cc1cccnc1` was 12.8% (inactive).
For the compound `C[C@H]1CN([C@@H](C)CO)C(=O)Cc2cc(NC(=O)NC3CCCCC3)ccc2O[C@H]1CN(C)Cc1ccc(-c2ccccc2)cc1`, the “activity change, negative = cytotoxicity” value was 1.98% (inactive).
As for `C[C@H](CO)N1C[C@H](C)[C@H](CN(C)Cc2ccc(C(F)(F)F)cc2)OCCCC[C@H](C)Oc2ccc(NS(=O)(=O)c3ccc(F)cc3)cc2C1=O`, the figure is 28.7% (inactive); as for `COc1ccc(-c2ccc3c(c2)[C@@H]2[C@@H](CCN2S(=O)(=O)c2ccc(OC)cc2)[C@@H](CO)N3C)cc1`, 22.7% (inactive); as for `C[C@@H]1CCCCO[C@H](CN(C)C(=O)Nc2ccc(C(F)(F)F)cc2)[C@@H](C)CN([C@@H](C)CO)C(=O)c2cc(NC(=O)Nc3ccc(C(F)(F)F)cc3)ccc2O1`, 2.3% (inactive).
The value for `CC(C)NC(=O)N(C)C[C@H]1OCCCC[C@@H](C)Oc2ccc(NC(=O)Nc3ccc(C(F)(F)F)cc3)cc2C(=O)N([C@@H](C)CO)C[C@H]1C` was -11% (inactive); that for `C[C@@H]1CN([C@H](C)CO)C(=O)c2cc(NC(=O)Nc3cccc4ccccc34)ccc2O[C@@H]1CN(C)C(=O)Nc1cccc2ccccc12` was 31.2% (inactive); that for `C[C@@H]1CN([C@H](C)CO)C(=O)c2cccc(NC(=O)Nc3cccc4ccccc34)c2O[C@@H]1CN(C)S(=O)(=O)c1ccc(Cl)cc1` was 17.6% (inactive).
The value for `C[C@H]1CCCCO[C@H](CN(C)Cc2ccc(C(F)(F)F)cc2)[C@@H](C)CN([C@@H](C)CO)C(=O)c2cc(NS(=O)(=O)c3ccc(F)cc3)ccc2O1` was 12.5% (inactive).
Take `C[C@@H]1CN([C@H](C)CO)C(=O)c2cc(NC(=O)Nc3ccc(F)cc3)ccc2O[C@@H](C)CCCCO[C@@H]1CN(C)Cc1ccc(Cl)c(Cl)c1`: the “activity change, negative = cytotoxicity” value is -3.71% (inactive).
As for `C[C@H](CO)N1C[C@H](C)[C@@H](CN(C)S(=O)(=O)c2cccc(F)c2)OCc2ccccc2-c2c(n(C)c3ccccc23)C1=O`, the figure is 0.348% (inactive); as for `C[C@@H]1CN([C@H](C)CO)C(=O)c2cc(NC(=O)Cc3ccccc3)ccc2O[C@@H](C)CCCCO[C@@H]1CN(C)Cc1ccc(C(F)(F)F)cc1`, 8.48% (inactive); as for `C[C@@H]1CN([C@H](C)CO)C(=O)CCCn2cc(nn2)CO[C@H]1CN(C)C(=O)Nc1ccc(-c2cccs2)cc1`, 4.94% (inactive).
As for `C[C@H]1CCCCO[C@H](CN(C)C(=O)C2CCCCC2)[C@@H](C)CN([C@@H](C)CO)C(=O)c2cc(NS(=O)(=O)c3ccc(Cl)cc3)ccc2O1`, the figure is -0.871% (inactive).
The value for `C[C@@H]1CCCCO[C@@H](CN(C)S(=O)(=O)c2ccc(F)cc2)[C@H](C)CN([C@H](C)CO)C(=O)c2cc(NS(=O)(=O)c3ccc(Cl)cc3)ccc2O1` was 16.1% (inactive); that for `Cc1noc(C)c1S(=O)(=O)Nc1ccc2c(c1)C(=O)N([C@H](C)CO)C[C@@H](C)[C@H](CN(C)C(=O)Nc1ccc(C(F)(F)F)cc1)OCCCC[C@@H](C)O2` was -1.61% (inactive).
As to `C[C@@H]1CCCCO[C@H](CN(C)Cc2ccc(C(F)(F)F)cc2)[C@H](C)CN([C@@H](C)CO)C(=O)c2cc(NS(=O)(=O)c3ccc(Cl)cc3)ccc2O1`, the “activity change, negative = cytotoxicity” value is 7.81% (inactive).
